The text below walks through data of PubChem BioAssay (NCI).

About 83,000 compounds went through this panel and 20% of them were active in at least one assay; those are over-represented in the sample as a whole.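 A percent growth of 40 corresponds to 60% growth inhibition; 0 means no net growth; -100 means all cells died. Active threshold: below 10.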 Unmarked numbers belong to inactive results. The source made the active and inactive calls.

The test deals with LOX IMVI melanoma. The experiment in a line: NCI-60 one-dose screen, 48 h (100 = growth as untreated, 0 = no growth, -100 = all killed). Conditions: 10 µM.
As for `CCCCCCCNc1nc(C=O)ncc1-c1ccc(C(F)(F)F)cc1`, the growth was 90.7%. The result for `C#Cc1ccc(-n2c(/C=C/c3ccc4ccccc4n3)nc3ncccc3c2=O)cc1` reads -50.8% (active); that for `O=C1c2ccc3c4c(ccc(c24)C(=O)N1CCNCc1ccccc1)C(=O)N(CCNCc1ccccc1)C3=O`, -47.9% (active).

On to `CCN(CC)Cc1cc(Nc2ccnc3cc(Cl)ccc23)ccc1OC`, for which the growth was 47.7%. Consider `Nc1ccc2c(c1)C1(CCC2)NC(=O)NC1=O` (stereo unspecified), for which the growth was 97.7%. In the case of `O=C(Nc1cccc(Cl)c1)Nc1nccs1` it was 94.1%. In the case of `N=C(N)c1ccc(-c2ccc(-c3cccs3)s2)s1` it was -75.7% (active). For `O=C1NC(=O)N(Cc2ccccc2)CC1Br` (stereo unspecified), the growth is 25.8%. The result for `COc1cc(C(=O)N2CCN(c3ccccc3OC)CC2)c(N)cc1OCCCN1CCN(c2ccccc2OC)CC1` reads 78.8%. The result for `CN(C)CCN=c1nc2c(c(N)n1-c1ccccc1)c(=S)n(-c1ccccc1)c(=S)n2-c1ccccc1` reads -61.4% (active); that for `CCOC(=O)c1ccc(NC(=O)Nc2ncc(Cl)cc2Cl)cc1`, 110%.

As to `CN(C)N=Nc1nn(C(=O)Nc2ccc(Cc3ccccc3)cc2)c2ccccc12`, the growth is 1.48% (active). Take `CC(=O)N(C)c1ccc(Nc2ccc(Nc3ccc(N(C)C(C)=O)cc3)c3c2C(=O)c2ccccc2C3=O)cc1`: the growth was 55%. The result for `CCOC(=O)C1(CC(C)C)CCOC1=O` (stereo unspecified) reads 96.8%. The result for `COc1ccc2c(c1)nc(N)c1c3cccnc3cn21` reads 35.1%.

With `CSCCCNC(=O)c1ccc2c(c1)/C(=C/c1[nH]c(C)cc1C)C(=O)N2`, the growth was 32.5%.
